According to PubChem BioAssay (NCATS):
Inconclusive results are not listed. Entries that show only a call come without a potency. Activity calls are given as the source filed them. Calls follow the shape of the dose curve; as a rule, active = well fitted inhibition curve with a large enough effect; inconclusive = small, poorly fitted or top-dose-only effect; inactive = flat fitted curve, though single readings scatter.

molecular target: Voltage-gated inwardly rectifying potassium channel KCNH2 (Homo sapiens) (UniProt Q12809); assay: qHTS Assay for Small Molecule Inhibitors of the Human hERG Channel Activity (AID 588834); conditions: U2OS BacMam hERG, FluxOR thallium flux fluorescence; series mostly up to 46.1 µM;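 also: lower thallium flux fluorescence means stronger hERG block; nearly all actives have a fitted effect of over 50% in size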
Summary of the method: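 Blockade is seen as reduced FluxOR thallium-flux fluorescence in U2OS cells expressing hERG from a BacMam construct, in Opti-MEM with 2% FCS. Concentration-response data fitted to the Hill equation for AC50.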
Potency is read from the fitted curve at half-maximal effect.

Voltage-gated inwardly rectifying potassium channel KCNH2 (Homo sapiens), sequence (Q12809 whole entry, looked up): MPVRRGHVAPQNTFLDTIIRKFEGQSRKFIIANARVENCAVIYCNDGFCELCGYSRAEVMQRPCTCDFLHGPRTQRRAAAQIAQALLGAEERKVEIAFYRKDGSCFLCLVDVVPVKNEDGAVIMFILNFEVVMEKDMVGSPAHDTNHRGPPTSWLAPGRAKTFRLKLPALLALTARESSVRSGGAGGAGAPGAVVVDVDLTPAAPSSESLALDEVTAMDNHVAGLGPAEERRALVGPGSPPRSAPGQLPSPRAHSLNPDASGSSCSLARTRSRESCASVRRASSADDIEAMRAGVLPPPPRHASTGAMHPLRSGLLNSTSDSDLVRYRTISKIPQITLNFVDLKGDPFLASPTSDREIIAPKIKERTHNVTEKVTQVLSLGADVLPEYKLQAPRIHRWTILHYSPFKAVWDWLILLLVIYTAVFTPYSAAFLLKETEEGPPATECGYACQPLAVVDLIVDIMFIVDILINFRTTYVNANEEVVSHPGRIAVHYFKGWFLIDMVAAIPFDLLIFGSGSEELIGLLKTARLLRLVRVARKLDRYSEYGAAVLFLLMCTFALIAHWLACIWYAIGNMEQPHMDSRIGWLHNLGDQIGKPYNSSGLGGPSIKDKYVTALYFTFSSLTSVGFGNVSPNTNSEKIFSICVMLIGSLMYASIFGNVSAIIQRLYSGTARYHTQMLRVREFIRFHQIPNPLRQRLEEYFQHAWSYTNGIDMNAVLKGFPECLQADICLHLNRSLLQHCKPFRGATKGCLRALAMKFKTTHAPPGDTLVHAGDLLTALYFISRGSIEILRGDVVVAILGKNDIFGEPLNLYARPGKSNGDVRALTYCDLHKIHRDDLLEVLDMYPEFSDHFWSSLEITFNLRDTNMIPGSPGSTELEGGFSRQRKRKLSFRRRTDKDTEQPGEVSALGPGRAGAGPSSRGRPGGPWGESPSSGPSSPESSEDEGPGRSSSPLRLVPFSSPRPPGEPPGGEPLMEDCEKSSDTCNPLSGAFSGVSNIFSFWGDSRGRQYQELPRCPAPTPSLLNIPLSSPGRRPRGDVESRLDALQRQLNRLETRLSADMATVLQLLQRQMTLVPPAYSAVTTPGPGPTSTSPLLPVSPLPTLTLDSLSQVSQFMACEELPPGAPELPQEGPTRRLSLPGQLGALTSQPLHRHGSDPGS

Row | SMILES | Potency
1 | C=C1CC[C@H](O)C/C1=C\C=C1/CCC[C@]2(C)[C@@H]([C@H](C)CCCC(C)C)CC[C@@H]12 | inactive
2 | CC1(C)S[C@@H]2[C@H](N3C(=O)C(c4ccccc4)NC3(C)C)C(=O)N2[C@H]1C(=O)O (stereo partly drawn) | inactive
3 | CO/N=C(\C(=O)N[C@@H]1C(=O)N2C(C(=O)O)=CCS[C@H]12)c1csc(N)n1 | inactive
4 | CC(CN1c2ccccc2Sc2cccnc21)N(C)C (stereo not drawn) | 891 nM (active)
5 | NC(=O)OCC(O)COc1ccc(Cl)cc1 (stereo not drawn) | inactive
6 | C=C[C@]1(C)C[C@@H](OC(=O)CSCCN(CC)CC)[C@]2(C)[C@H](C)CC[C@]3(CCC(=O)[C@H]32)[C@@H](C)[C@@H]1O | 2240 nM (active)
7 | CCCCCCCCCCCC(=O)OC[C@@H](O)C1OC[C@H](O)[C@H]1O (stereo partly drawn) | inactive
8 | CCCCCCCCCCCCCCCC(=O)OC[C@H](COP(=O)([O-])OCC[N+](C)(C)C)OC(=O)CCCCCCCCCCCCCCC | inactive
9 | CO[C@H]1C=CO[C@@]2(C)Oc3c(C)c(O)c4c(O)c(cc(O)c4c3C2=O)NC(=O)/C(C)=C\C=C/[C@H](C)[C@H](O)[C@@H](C)[C@@H](O)[C@@H](C)[C@H](OC(C)=O)[C@@H]1C | inactive
10 | CC(O)[C@@H]1NC(=O)[C@H](Cc2ccccc2)NC(=O)[C@H](C(C)O)NC(=O)[C@H](CCCCN)NC(=O)[C@H](Cc2c[nH]c3ccccc23)NC(=O)[C@H](Cc2ccccc2)NC(=O)[C@H](Cc2ccccc2)NC(=O)[C@H](CC(N)=O)NC(=O)[C@H](CCCCN)NC(=O)[C@@H](NC(=O)CNC(=O)[C@H](C)N)CSSC[C@@H](C(=O)O)NC(=O)[C@H](CO)NC1=O (stereo partly drawn) | inactive
11 | C=C1CC[C@H](O)CC1=C/C=C1\CCC[C@]2(C)[C@@H]([C@H](C)CC[C@@H](O)C(C)(C)O)CC[C@@H]12 | inactive
12 | CC[C@H](CC[C@@H](C)[C@H]1CC[C@H]2[C@@H]3CC=C4C[C@@H](O)CC[C@]4(C)[C@H]3CC[C@]12C)C(C)C | inactive
13 | COc1c(O[C@@H]2O[C@H](CO)[C@@H](O)[C@H](O)[C@H]2O)cc2c(c1OC)-c1ccc(SC)c(=O)cc1[C@@H](NC(C)=O)CC2 | inactive
14 | C[C@@H]1O[C@@H](OC[C@H]2O[C@@H](Oc3c(-c4ccc(OCCO)c(OCCO)c4)oc4cc(OCCO)cc(O)c4c3=O)[C@H](O)[C@@H](O)[C@@H]2O)[C@H](O)[C@H](O)[C@H]1O | inactive
15 | CN(C)CCC(O)(c1ccccc1)c1ccccc1Cl (stereo not drawn) | 3160 nM (active)
16 | CC1(C)[C@@H]2CC[C@@]1(C)[C@H](OC(=O)CSC#N)C2 | inactive
17 | Nc1nc2c(c(=O)[nH]1)N(C=O)C(CNc1ccc(C(=O)N[C@@H](CCC(=O)O)C(=O)O)cc1)CN2 (stereo partly drawn) | inactive
18 | Cc1ccc(S(=O)(=O)NC(=O)N[C@@H](C)Cc2ccccc2)cc1 | inactive
19 | CC1=CC(=C(c2ccc(N)cc2)c2ccc(N)cc2)C=CC1=N | inactive

Row | SMILES | Potency
20 | NC(Cc1ccccc1)C(=O)O (stereo not drawn) | inactive
21 | C[C@@H]1C[C@H]2[C@@H]3C[C@H](F)C4=CC(=O)C=C[C@]4(C)[C@@]3(Cl)[C@@H](O)C[C@]2(C)[C@H]1C(=O)COC(=O)C(C)(C)C | inactive
22 | CC[C@H](C)[C@@H]1NC(=O)[C@H](Cc2ccc(O)cc2)NC(=O)[C@@H](N)CSSC[C@@H](C(=O)N2CCC[C@H]2C(=O)N[C@@H](CC(C)C)C(=O)NCC(N)=O)NC(=O)[C@H](CC(N)=O)NC(=O)[C@H](CCC(N)=O)NC1=O | inactive
23 | COc1ccc(C(=O)/C(Br)=C\C(=O)O)cc1 | inactive
24 | CC1=C[C@H](O)CC(C)(C)[C@H]1/C=C/C(C)=C/C=C/C(C)=C/C=C/C=C(C)/C=C/C=C(C)/C=C/C1=C(C)C[C@@H](O)CC1(C)C | inactive
25 | CC(C)C[C@@H](NC(=O)[C@@H](O)[C@H](N)Cc1ccccc1)C(=O)O | inactive
26 | C=C1[C@H](CO)[C@@H](O)C[C@@H]1n1cnc2c(=O)[nH]c(N)nc21 | inactive
27 | CC(=O)OCC(=O)[C@@]1(O)CC[C@H]2[C@@H]3CCC4=CC(=O)CC[C@]4(C)C3=CC[C@@]21C | inactive
28 | O=[N+]([O-])O[C@@H]1CO[C@H]2[C@@H]1OC[C@@H]2O | inactive
29 | CC(C)[C@@H]1CC[C@@H](C)C[C@H]1OC(=O)c1ccccc1O | inactive
30 | NC[C@H]1O[C@H](O[C@H]2[C@H](O)[C@@H](O[C@H]3O[C@H](CO)[C@@H](O)[C@H](N)[C@H]3O)[C@H](N)C[C@@H]2N)[C@H](O)[C@@H](O)[C@@H]1O | inactive
31 | CC[C@H]1NC(=O)[C@@H](NC(=O)c2ncccc2O)[C@@H](C)OC(=O)[C@H](c2ccccc2)NC(=O)[C@@H]2CC(=O)CCN2C(=O)[C@H](Cc2ccccc2)N(C)C(=O)[C@@H]2CCCN2C1=O | inactive
32 | C[C@]12CC[C@@H]3c4ccc(O)cc4CC[C@H]3[C@@H]1CC[C@@H]2OP(=O)(O)O | inactive
33 | OC[C@H]1O[C@@H](O[C@H]2[C@H](O)[C@@H](O)[C@H](O)O[C@@H]2CO)[C@H](O)[C@@H](O)[C@@H]1O | inactive
34 | CNCC(=O)N[C@@H](CCCN=C(N)N)C(=O)N[C@H](C(=O)N[C@@H](Cc1ccc(O)cc1)C(=O)N[C@H](C(=O)N[C@@H](Cc1cnc[nH]1)C(=O)N1CCC[C@H]1C(=O)N[C@@H](C)C(=O)O)C(C)C)C(C)C | inactive
35 | C=CC1=C(C(=O)O)N2C(=O)[C@@H](NC(=O)/C(=N\O)c3csc(N)n3)[C@H]2SC1 (stereo in doubt) | inactive
36 | Nc1nc(NC2CC2)c2ncn([C@@H]3C=C[C@@H](CO)C3)c2n1 | inactive
37 | CC1CS(=O)(=O)CCN1/N=C/c1ccc([N+](=O)[O-])o1 (stereo not drawn) | inactive
38 | O=C(O)[C@@H]1C[C@H](CP(=O)(O)O)CCN1 | inactive
